Measurements from the supplement of paper PMC6555819.

Tests used:
Assay in all cases: PBM binding z-score (relative to random genomic background probes); higher = stronger binding; sequences stand for … in GC…GCGATTGACAGCGTAGAATGAAGG
[1] = tested on: FXR:RXRa (NR concentration 270 nM, RXRa partner concentration 90 nM)
Outline: (§1)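 On custom Agilent 4×180K arrays, double-stranded probes with 34-nt variable regions carried direct-repeat seeds, single-nucleotide variants, half-site ablations or random human genomic background. Ligand-free nuclear receptor dimers were applied for 1 h, and binding was read with antibodies against each partner (one per run). Binding z-scores come from regression-normalized fluorescence, with the random background probes as reference.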

[2] = tested on: LXRa:RXRa (NR concentration 270 nM, RXRa partner concentration 90 nM)
Outline: as §1

[3] = tested on: LXRa homodimer (NR concentration 270 nM)
Outline: as §1

[4] = tested on: LXRb:RXRa (NR concentration 270 nM, RXRa partner concentration 90 nM)
Outline: as §1

[5] = tested on: LXRb homodimer (NR concentration 270 nM)
Outline: as §1

[6] = tested on: PPARa:RXRa (NR concentration 270 nM, RXRa partner concentration 90 nM)
Outline: as §1

[7] = tested on: PPARg:RXRa (NR concentration 180 nM, RXRa partner concentration 90 nM)
Outline: as §1

[8] = tested on: PPARg:RXRa 270nM:90nM, anti-RXR (NR concentration 270 nM, RXRa partner concentration 90 nM)
Outline: as §1

[9] = tested on: PPARg:RXRa 30nM:10nM, anti-RXR (NR concentration 30 nM, RXRa partner concentration 10 nM)
Outline: as §1

[10] = tested on: PPARg:RXRa 90nM:30nM, anti-RXR (NR concentration 90 nM, RXRa partner concentration 30 nM)
Outline: as §1

[11] = tested on: PPARg:RXRa DBDmut IVT, anti-RXR (DBD mutation: RXRa K156A/R161A, NR concentration 270 nM, RXRa partner concentration 90 nM)
Outline: as §1

[12] = tested on: PPARg:RXRa IVT, anti-PPARg (NR concentration 270 nM, RXRa partner concentration 90 nM)
Outline: as §1

[13] = tested on: PPARg DBDmut:RXRa IVT, anti-PPARg (DBD mutation: PPARg1 K132A/R137A, NR concentration 270 nM, RXRa partner concentration 90 nM)
Outline: as §1

[14] = tested on: PPARg DBDmut IVT, anti-PPARg (DBD mutation: PPARg1 K132A/R137A, NR concentration 270 nM)
Outline: as §1

[15] = tested on: PPARg homodimer (NR concentration 180 nM)
Outline: as §1

[16] = tested on: PXR:RXRa (NR concentration 270 nM, RXRa partner concentration 90 nM)
Outline: as §1

[17] = tested on: PXR homodimer (NR concentration 270 nM)
Outline: as §1

[18] = tested on: RARa:RXR (NR concentration 270 nM, RXRa partner concentration 90 nM)
Outline: as §1

[19] = tested on: RARa homodimer (NR concentration 270 nM)
Outline: as §1

[20] = tested on: RARb:RXRa (NR concentration 270 nM, RXRa partner concentration 90 nM)
Outline: as §1

Row | Sequence | PBM binding z-score [1] | PBM binding z-score [2] | PBM binding z-score [3] | PBM binding z-score [4] | PBM binding z-score [5] | PBM binding z-score [6] | PBM binding z-score [7] | PBM binding z-score [8] | PBM binding z-score [9] | PBM binding z-score [10] | PBM binding z-score [11] | PBM binding z-score [12] | PBM binding z-score [13] | PBM binding z-score [14] | PBM binding z-score [15] | PBM binding z-score [16] | PBM binding z-score [17] | PBM binding z-score [18] | PBM binding z-score [19] | PBM binding z-score [20]
1 | TAGCCTAGGACATTCAGGGGCCAGTATAGAAAGC | -0.499 | -0.54 | -0.456 | -0.243 | -0.646 | -0.572 | 0.256 | -0.544 | -0.505 | -0.409 | -0.851 | -0.425 | -0.632 | -1.43 | -1.03 | -0.401 | -0.611 | -0.598 | -0.859 | 0.541
2 | AGAATGAGGTTAAGATCGGGGAAACAGAATACAT | 2.13 | 4.69 | -0.244 | 2.3 | 0.08 | 3.65 | 2.06 | 2.53 | 0.954 | 1.75 | 3.24 | 2.85 | 1.19 | 0.972 | 1.09 | 0.98 | 0.624 | 1.93 | 0.617 | 1.95
3 | ATTTCTAGGTAACCAAGTTCAGTGAATGCCGAAC | 0.465 | 0.956 | 1.1 | 0.544 | 0.68 | 2.16 | 1.8 | 1.8 | 0.773 | 1.38 | 5.61 | 4.97 | 2.81 | 3.03 | 1.16 | 2.1 | 1.89 | 0.832 | 1.02 | 1.49
4 | TCTTGTAGATCAATAGAGGTCAAGAAAGTGCGCT | 3.34 | 5.24 | 3.98 | 4.27 | 1.1 | 4.19 | 1.36 | 3.32 | 3.08 | 3.18 | 1.9 | 2.9 | 1.22 | 0.341 | 1.79 | 5.53 | 1.38 | 4.29 | 0.852 | 3.26
5 | ATCTCTAGGTAAAGATAGTACAGTGAATGCAAAT | 0.368 | 1.08 | 0.357 | 0.211 | 0.424 | 0.263 | 1.13 | 0.762 | 0.819 | 0.761 | 1.46 | 1.59 | 1.31 | 1.08 | 1.02 | 0.0817 | 0.418 | 0.0539 | 1.54 | 0.0238
6 | ATCTCTAGGTAAGAGTTCAGTGAATCCCGAGGAT | 0.291 | 1.13 | 0.982 | 0.873 | 0.69 | 3.22 | 5.23 | 6.11 | 4.98 | 6.44 | 1.35 | 2.7 | 0.769 | 1.17 | 1.09 | 2.32 | 2.16 | 0.952 | 0.264 | 1.96
7 | CCTTACTGGTCACGAGGTTATAGCACGACGAGCG | 1.49 | 1.46 | 0.682 | 1.36 | 0.455 | 2.04 | 1.77 | 1.97 | -0.0752 | 1.04 | 1.37 | 2.01 | 1.13 | 0.311 | 1.78 | 1.55 | 0.447 | 2.19 | 1.15 | 2.46
8 | TCGAGAAGGTTACCAATGGGGCATTCAGCTTTCT | 0.688 | 2.9 | -0.534 | 1.76 | -0.525 | 2.11 | 0.146 | 1.49 | 2 | 1.69 | 1.39 | 0.663 | -1.15 | -0.173 | 0.132 | 0.773 | -1 | 1.49 | -0.803 | 2.26
9 | AGAACGAGGGCAATGAGTTGATAGCGCGGGTGGC | 0.136 | 0.127 | -0.734 | -0.343 | -0.754 | 1.25 | 0.897 | 0.618 | -0.31 | 0.0829 | 3.57 | 2.39 | 0.0277 | -0.898 | -0.335 | 1.62 | 4.62 | -0.0907 | -1.01 | 1.96
10 | CCTACTGGGCCATCAGGACATTGATATCAACGTT | 0.247 | -0.3 | 0.171 | -0.621 | -0.424 | 0.703 | 1.19 | 1.26 | 0.361 | 0.825 | 3.58 | 3.83 | 0.0869 | 0.0679 | 0.687 | -0.0432 | -0.0909 | 0.486 | 0.102 | 0.235
11 | TCAAGTAGGTTAGGGGCATTCAGAATGGCGTCGA | 0.99 | 0.718 | 0.21 | 1.28 | 0.587 | 2.19 | 2.64 | 3.58 | 3.71 | 3.65 | 4.59 | 3.94 | 0.0234 | 0.234 | 1.35 | 1 | 0.86 | 0.878 | 0.676 | 1.51
12 | CCTTACGGGTCACGCCAGGTTATAGCATCGGAGT | 6.4 | 6.03 | 0.573 | 4.1 | -0.0774 | 5.57 | 6.03 | 6.08 | 2.72 | 4.76 | 3.85 | 4.83 | 0.182 | 0.0773 | 2.19 | 5.46 | 0.316 | 4.98 | 1.14 | 4.35
13 | CGTCCAAGGTCAATGCTAGGTCAGTCAAAGCATT | 6.9 | 5.33 | 3 | 4.39 | 0.815 | 4.98 | 4 | 4.84 | 1.11 | 3.32 | 3.29 | 3.92 | 0.558 | -0.362 | 4.74 | 4.84 | 1.29 | 5.75 | 1.17 | 5.36
14 | CGAATTAGGTCATCCAGGACAGTGAATACATTGA | 4.75 | 3.32 | 0.829 | 2.55 | 0.231 | 5.11 | 7.49 | 6.52 | 3.78 | 6.07 | 8.48 | 8.35 | 3.83 | 2.81 | 2.25 | 2.36 | 1.3 | 2.86 | 1.08 | 4.14
